# KB-V1 MDR tox = qHTS assay for MDR1-selective chemotherapeutics: Primary screen using the drug-selected MDR subline cells KB-V1; KB-V1 MDR cells viability, CellTiter-Glo, 72 h; 3.4% of 400,000 active; Potency, µM (highest dose often 46.1 µM), hits mostly cytotoxic; further: on the % scale 0 is the no-effect control and ±100 the full control effect; nearly all actives have a fitted effect of over 60% in size
#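 In this primary screen, KB-V1 cells overexpressing P-gp are incubated with library compounds (lowest to highest concentration) for 72 h at 37 degrees C before a luminescent ATP viability read.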
# ELG1 repair inh = qHTS screen for small molecules that inhibit ELG1-dependent DNA repair in human embryonic kidney (HEK293T) cells expressing luciferase-tagged ELG1 | HEK293T ELG1-luciferase reporter, luminescence, 16 h; DNA damage induced by 5-fluorouridine | Potency, µM (titrated, usually from 46.1 µM), for inactives: at the highest dose activity change, negative = inhibition, hits mostly inhibitors | 2.3% of 330,000 active; further: on the % scale 0 is the no-effect control and ±100 the full control effect; nearly all actives have a fitted effect of over 55% in size
#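 Quantitative HTS, concentration-response format. 2,000 cells/well co-treated with 5-fluorouridine and compound, 16 hr in 5% CO2 at 37 °C; ONE-Glo luminescence read after 30 min.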
# MCF10A rerep = A quantitative high throughput screen for small molecules that induce DNA re-replication in MCF 10a normal breast cells. MCF 10A DNA re-replication, Hoechst nuclear intensity, 48 h. Potency, µM (highest dose often 46.1 µM), without a hit: at the top dose activity, positive = re-replication, usual class: activators. 2.9% of 350,000 active. AID 624296, 2012; further: % of control where 0% means no effect; nearly all actives have a fitted effect of over 50% in size
# SW480 rereplic = A quantitative high throughput screen for small molecules that induce DNA re-replication in SW480 colon adenocarcinoma cells; SW480 DNA re-replication, Hoechst DNA content imaging, 48 h; Potency, µM (titrated, usually from 46.1 µM), inactives show at the top dose re-replication activation, hits mostly activators; 1.8% of 340,000 active; AID 624297, 2012; further: % of control where 0% means no effect; nearly all actives have a fitted effect of over 55% in size
#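 250 cells/well; 23 nL cpd via pin tool; 48 hr, 37 C, 5% CO2; Hoechst 40 min; imager read of total nuclear intensity, ex 405/em 500-530 nm.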
# KB-3-1 cytotox = qHTS assay for MDR1-selective chemotherapeutics: Primary screen using the parental adenocarcinoma cell KB-3-1 | KB-3-1 viability, CellTiter-Glo ATP luminescence, 72 h | Potency, µM (titrated, usually from 46.1 µM), usual class: cytotoxic | 1.4% of 400,000 active; further: on the % scale 0 is the no-effect control and ±100 the full control effect; nearly all actives have a fitted effect of over 60% in size
#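 Parental KB-3-1 adenocarcinoma cells in phenol-red-free DMEM with 10% FBS were pin-treated with compounds at several concentrations, incubated 72 h at 37 °C, and viability read by CellTiter-Glo luminescence; concentration-effect curves were fitted after normalization.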
# * marks the source's active call; other numbers are inactive results; i = inactive; ? = inconclusive; nt = no result given; ! = not confirmed by another sample; [ ] = another dose, or the depositor's remark. Most compounds without a hit are left out; they make up all but 8.2% or so of the library. The call rests on the fitted dose curve; in most records, active means well fitted curve in the direction sought with a large enough effect; inconclusive means small, poorly fitted or top-dose-only effect, or another doubt; inactive means no such curve, though single readings can be large; an effect the other way counts as inactive or inconclusive. Potency means the concentration at half of the fitted maximal effect.
SMILES,KB-V1 MDR tox,ELG1 repair inh,MCF10A rerep,SW480 rereplic,KB-3-1 cytotox
COc1ccc(CCNc2nc3c(c(=O)n(C)c(=O)n3C)n2Cc2ccc(F)cc2)cc1OC,2.1µM*,nt,nt,nt,18µM*
COC(=O)CCSc1cc(NCCCOC(C)=O)c([N+](=O)[O-])c2nonc12,i,nt,nt,nt,i
CCCCc1ccc(C(=O)Nc2ccc3nc(N(CC)CC)cc(C)c3c2)cc1,i,nt,nt,nt,i
CCOC(=O)C(CC)Sc1nnc2n1C(C)(C)Cc1ccccc1-2 (centres undefined),16µM*,-3%,16%,1%,i
CCOc1ccccc1NC(=O)CSc1nnc2c(CC)c(C)nc(N)n12,15µM*,-6%,14%,-2%,i
CCOC(=O)Cc1csc(NC(=O)CSc2nc(=O)[nH]c3c2CCC3)n1,i,-17%,5%,-3%,i
COc1cc(/C=C(\C#N)c2nc3ccccc3[nH]2)ccc1OC(=O)c1ccco1,?,?,?,9%,i
COc1ccc(CNc2ccc3c(c2)ncn3C)cc1OC,?,-2%,24%,10µM*,?
CCOc1cc(/C=N/NC(=O)CN(CCc2ccccc2)S(=O)(=O)c2ccc(NC(C)=O)cc2)ccc1O,?,26µM*,1%,-3%,i
O=C(NCc1ccccc1Cl)C1CCCN(C(=O)c2cnn(-c3ccc(F)cc3)c2-n2cccc2)C1 (centres undefined),16µM*,nt,nt,nt,?
O=C1c2cccc3c(N4CCCCC4)ccc(c23)C(=O)N1CCO,?,?,?,?,i
O=C(CSc1n[nH]c(-c2ccccn2)n1)Nc1ccc(F)cc1,?,?,?,3.3µM*,?
Fc1ccc(CNn2cnnc2SCc2ccc(F)cc2)cc1,?,?,5%,1%,i
Cn1c(N)c(C(=O)COC(=O)c2ccccc2C(=O)c2ccc(Cl)c([N+](=O)[O-])c2)c(=O)n(C)c1=O,i,?,12µM*,?,?
COc1ccc(Nc2nc3ccccc3n2C)cc1,i,?,1%,-5%,i
Cc1cc(CC(=O)O)n(C)c1C(=O)c1ccc(Cl)cc1,i,4%,30µM*!,-53%,i
CCOc1ccccc1NC(=O)CSc1nc(=O)n(CCN2CCOCC2)c2c1CCCC2,?,27%,7%,-7%,i
O=C(Nc1nc2ccccc2n1Cc1ccc(Cl)cc1)c1ccco1,i,?,?,3%,i
COCCCNC(=O)c1c(N)n(/N=C/c2cccs2)c2nc3ccccc3nc12,i,?,?,7.3µM*,i
Cc1ccc(S(=O)(=O)c2nc(Nc3ccccc3)sc2Cl)cc1,i,-18%,?,6%,?
CC1CCN(C(=O)c2ccc(NC3=C(Cl)C(=O)N(Cc4ccccc4)C3=O)cc2)CC1,i,10µM*,23µM*,?,?
O=C(CN(C(=O)c1ccccc1Cl)C1CCCCC1)Nc1ccc(Cl)c([N+](=O)[O-])c1,i,?,12%,?,i
O=C(c1ccc(Br)s1)N1CCN(C/C=C/c2ccccc2)CC1,15µM*,?,19%,-1%,i
Cc1ccc2nc(-c3sc4nc(C)cc(C)c4c3N)[nH]c2c1,?,?,10µM*,12µM*,?
COc1ccccc1-n1nnnc1SCC(=O)Nc1oc(C)c2c(C)n[nH]c(=O)c12,i,1%,6%,21µM*,i
SMILES,KB-V1 MDR tox,ELG1 repair inh,MCF10A rerep,SW480 rereplic,KB-3-1 cytotox
CCOC(=O)N1CCC(NC(=O)c2ccc(CS(=O)c3cccc(Cl)c3)o2)CC1 (centres undefined),i,-1%,?,-23%,i
CCOC(=O)/C(=C/c1ccc(OC(F)F)cc1)C1=Nn2c(nnc2-c2ccc(Cl)cc2)SC1,?,nt,3.7µM*,7.3µM*,?
COc1ccc(NC(=O)C2=CC=CN3CCS(=O)(=O)N=C23)c(OC)c1,i,15%,-3%,-11%,i
COc1ccc(CNC(=O)C(=O)NCC2CCCO2)cc1 (centres undefined),i,?,?,-27%,18µM*
COc1ccc(C(=O)NCC2(c3ccc(OC)c(OC)c3)CCCC2)cc1OC,?,nt,nt,nt,i
COC(=O)c1ccc(C)c(NC(=S)NCc2ccc(Cl)cc2)c1,23µM*,2%,5%,-6%,i
COc1ccc(C(=O)CSc2nnc(NC(=O)C3CC(=O)N(c4ccccc4)C3)s2)cc1 (centres undefined),i,-8%,6%,2.9µM*,i
COc1cccc(CNc2ccccc2O)c1OCc1ccccc1F,i,?,?,21µM*,i
COc1ccc(C(=O)c2ccc(Cl)c([N+](=O)[O-])c2)cc1,?,-4%,3.7µM*,0.82µM*,1.2µM*
O=C(Cn1cncn1)NCc1cccc(OC(F)F)c1,i,-6%,10%,1%,i
Cc1cc(SCC#N)n2nc(C)c(-c3ccccc3)c2n1,?,23µM*,?,4%,?
COc1ccc(OC)c(/C=C(\C#N)c2nc3ccccc3c(=O)[nH]2)c1,?,nt,nt,nt,i
CC1(CCCN2C(=O)c3ccccc3C2=O)OCCO1,i,nt,0%,-17%,i
Cc1ccc(C(=O)N(CCC2=CCCCC2)c2c(N)n(Cc3ccccc3)c(=O)[nH]c2=O)o1,i,9.2µM*,10%,1%,i
Cc1cc(C)n2c(SCC(=O)NCc3ccco3)nnc2n1,i,9%,5%,1%,i
COc1ccc(C(=O)OCC(=O)NCCc2ccc(F)cc2)cc1S(=O)(=O)N1CCOCC1,i,?,-10%,-4%,i
COc1cccc(/C=N/NC(=O)c2cc3c(OC)ccc(OC)c3[nH]2)c1O,i,3.7µM*,10%,-5%,?
CCCOc1ccc(C(=O)Nc2ccc(-c3cc4ccccc4oc3=O)c(C)c2)cc1,?,nt,nt,nt,10µM*
CC1CC(C)(C)NC(=S)N1CCC(=O)N1c2ccccc2CC1C (centres undefined),i,19%,?,-48%[1.84 µM],i
